# Experimental data taken from the supplement of paper PMC8728848.
# This is one part of a sample in which the strongest signals are shown more often than they occur.
# B1: PX9961Q-bfa-504-27-504 (Bacteroides fragilis) (protein)
# chain: NDWLDRKPADGIPSEDAITNYNDALTARTGMYDGIQGNSNATSYYGARMFYYGDVRADDMQARTQGMRSSSCYEMLYTVDDAPNMWNIPYNVIRRANRLIEAINEKKVTDATEAQIGKIYSEALVVRALVHFDLVRIYGMPYTADNGASLGVPVIVKPLERNDLPSRNTVAEVYTQVITDLTDAINSGYLAKDQTPGYINEWAAKALLTRVYLTKGDNENALKVAEDIITNSPYKLWTNEEYVNAWYKSNGAHTNEMIFEVVNASNDDWTDRNGIAYLLNENGYADAIVTKSFMNMLSQDPKDVRIGMVLPAQYDKDLQEEYGDAKIFINKFPADKDDVGEMRLNNLPLLRLSEVYLSAAEAAAKLGGHQDKAAKYLNEIVQRANPEAKAISEADATVERIILERRKEMIGEGQRYFDALRNNETIVRYKDEGDKGYHYSLIKESQSFDRTYFRAILPIPVDETNVNPNLRAQQNPGY
# Key:
# Assay in all cases: glycan array binding signal (z-score within array); higher = stronger binding
# Details in all cases: glycan notation: IUPAC condensed, linker removed
# [1] = target: Fuc(a1-2)Gal(b1-3)GlcNAc(b1-2)Man(a1-3)[Fuc(a1-2)Gal(b1-3)GlcNAc(b1-2)Man(a1-6)]Man(b1-4)GlcNAc(b1-4)GlcNAc
# Method in brief: (§1)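 The Consortium for Functional Glycomics database supplied 3228 glycan arrays, of which those lacking an available protein sequence were dropped. The binding signal, a within-array Z-score, was averaged across arrays of the same protein sequence and across linkers. Negative scores can be read as non-binding.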
# [2] = target: Fuc(a1-2)Gal(b1-3)GlcNAc(b1-3)Gal(b1-4)Glc
# Method in brief: as §1
# [3] = target: Fuc(a1-2)Gal(b1-3)GlcNAc(b1-3)[Gal(b1-4)GlcNAc(b1-6)]Gal(b1-4)Glc
# Method in brief: as §1
# Fuc(a1-2)Gal(b1-4)Glc = target: Fuc(a1-2)Gal(b1-4)Glc
# Method in brief: as §1
# [4] = target: Fuc(a1-2)Gal(b1-4)GlcNAc(b1-6)GalNAc
# Method in brief: as §1
# [5] = target: Fuc(a1-2)[Gal(a1-3)]Gal(b1-3)GalNAc
# Method in brief: as §1
# [6] = target: Fuc(a1-2)[Gal(a1-3)]Gal(b1-4)Glc
# Method in brief: as §1
# [7] = target: Fuc(a1-2)[Gal(a1-4)]Gal(b1-4)GlcNAc
# Method in brief: as §1
# [8] = target: Fuc(a1-2)[GalNAc(a1-3)]Gal(b1-4)GlcNAc
# Method in brief: as §1
# [9] = target: Fuc(a1-3)[Gal(b1-4)]GlcNAc(b1-2)Man(a1-3)[Fuc(a1-3)[Gal(b1-4)]GlcNAc(b1-2)Man(a1-6)]Man(b1-4)GlcNAc(b1-4)GlcNAc
# Method in brief: as §1
# [10] = target: Fuc(a1-3)[Gal(b1-4)]GlcNAc(b1-6)GalNAc
# Method in brief: as §1
# [11] = target: Gal(a1-3)Gal(b1-3)GlcNAc(b1-2)Man(a1-3)[Gal(a1-3)Gal(b1-3)GlcNAc(b1-2)Man(a1-6)]Man(b1-4)GlcNAc(b1-4)GlcNAc
# Method in brief: as §1
# [12] = target: Gal(a1-3)Gal(b1-3)[Fuc(a1-4)]GlcNAc(b1-2)Man(a1-3)[Gal(a1-3)Gal(b1-3)[Fuc(a1-4)]GlcNAc(b1-2)Man(a1-6)]Man(b1-4)GlcNAc(b1-4)GlcNAc
# Method in brief: as §1
# [13] = target: Gal(a1-4)Gal(b1-3)GlcNAc(b1-2)Man(a1-3)[Gal(a1-4)Gal(b1-3)GlcNAc(b1-2)Man(a1-6)]Man(b1-4)GlcNAc(b1-4)GlcNAc
# Method in brief: as §1
# Gal(a1-4)Gal(b1-4)Glc = target: Gal(a1-4)Gal(b1-4)Glc
# Method in brief: as §1
# [14] = target: Gal(b1-3)GlcNAc(b1-2)Man(a1-3)[Gal(b1-3)GlcNAc(b1-2)Man(a1-6)]Man(b1-4)GlcNAc(b1-4)GlcNAc
# Method in brief: as §1
# [15] = target: Gal(b1-3)GlcNAc(b1-3)Gal(b1-4)[Fuc(a1-3)]GlcNAc(b1-6)[Gal(b1-3)GlcNAc(b1-3)]Gal(b1-4)Glc
# Method in brief: as §1
# Gal(b1-3)GlcNAc6S = target: Gal(b1-3)GlcNAc6S
# Method in brief: as §1
# [16] = target: Gal(b1-4)GlcNAc(b1-2)Man(a1-3)[Man(a1-6)]Man(b1-4)GlcNAc(b1-4)GlcNAc
# Method in brief: as §1
# [17] = target: Gal(b1-4)GlcNAc(b1-3)Gal(b1-4)GlcNAc(b1-3)Gal(b1-4)GlcNAc(b1-2)Man(a1-3)[Gal(b1-4)GlcNAc(b1-3)Gal(b1-4)GlcNAc(b1-3)Gal(b1-4)GlcNAc(b1-2)Man(a1-6)]Man(b1-4)GlcNAc(b1-4)GlcNAc
# Method in brief: as §1
# [18] = target: Gal(b1-4)GlcNAc(b1-3)Gal(b1-4)GlcNAc(b1-3)Gal(b1-4)GlcNAc(b1-3)Gal(b1-4)GlcNAc(b1-2)Man(a1-3)[Gal(b1-4)GlcNAc(b1-3)Gal(b1-4)GlcNAc(b1-3)Gal(b1-4)GlcNAc(b1-3)Gal(b1-4)GlcNAc(b1-2)Man(a1-6)]Man(b1-4)GlcNAc(b1-4)GlcNAc
# Method in brief: as §1
# [19] = target: Gal(b1-4)GlcNAc(b1-3)Gal(b1-4)GlcNAc(b1-3)Gal(b1-4)GlcNAc(b1-3)Gal(b1-4)GlcNAc(b1-3)Gal(b1-4)GlcNAc(b1-2)Man(a1-3)[Gal(b1-4)GlcNAc(b1-3)Gal(b1-4)GlcNAc(b1-3)Gal(b1-4)GlcNAc(b1-3)Gal(b1-4)GlcNAc(b1-3)Gal(b1-4)GlcNAc(b1-2)Man(a1-6)]Man(b1-4)GlcNAc(b1-4)GlcNAc
# Method in brief: as §1
# [20] = target: Gal(b1-4)GlcNAc(b1-3)Gal(b1-4)[Fuc(a1-3)]GlcNAc(b1-3)Gal(b1-4)[Fuc(a1-3)]GlcNAc
# Method in brief: as §1
# [21] = target: Gal(b1-4)GlcNAc(b1-6)GalNAc
# Method in brief: as §1
# Gal3S(b1-3)GlcNAc = target: Gal3S(b1-3)GlcNAc
# Method in brief: as §1
# Gal6S(b1-4)Glc6S = target: Gal6S(b1-4)Glc6S
# Method in brief: as §1
# Gal6S(b1-4)GlcNAc = target: Gal6S(b1-4)GlcNAc
# Method in brief: as §1
# GalNAc(b1-4)Gal(b1-4)Glc = target: GalNAc(b1-4)Gal(b1-4)Glc
# Method in brief: as §1
# [22] = target: Glc(a1-6)Glc(a1-6)Glc(a1-6)Glc
# Method in brief: as §1
# Glc(b1-4)Glc = target: Glc(b1-4)Glc
# Method in brief: as §1
# [23] = target: GlcA3S(b1-3)Gal(b1-4)GlcNAc(b1-3)Gal(b1-4)Glc
# Method in brief: as §1
# [24] = target: GlcNAc(b1-3)Gal(b1-4)GlcNAc
# Method in brief: as §1
# [25] = target: GlcNAc(b1-3)Gal(b1-4)GlcNAc(b1-3)Gal(b1-4)GlcNAc(b1-3)Gal(b1-4)GlcNAc(b1-2)Man(a1-3)[GlcNAc(b1-3)Gal(b1-4)GlcNAc(b1-3)Gal(b1-4)GlcNAc(b1-3)Gal(b1-4)GlcNAc(b1-2)Man(a1-6)]Man(b1-4)GlcNAc(b1-4)[Fuc(a1-6)]GlcNAc
# Method in brief: as §1
# GlcNAc(b1-3)Man = target: GlcNAc(b1-3)Man
# Method in brief: as §1
# [26] = target: GlcNAc(b1-4)Gal(b1-4)GlcNAc
# Method in brief: as §1
# [27] = target: GlcNAc(b1-4)GlcNAc(b1-4)GlcNAc(b1-4)GlcNAc(b1-4)GlcNAc(b1-4)GlcNAc
# Method in brief: as §1
# GlcNAc(b1-6)GalNAc = target: GlcNAc(b1-6)GalNAc
# Method in brief: as §1
# [28] = target: Man(a1-2)Man(a1-2)Man(a1-6)[Man(a1-3)]Man
# Method in brief: as §1
# [29] = target: Man(a1-3)[Man(a1-6)]Man(a1-6)[Man(a1-3)]Man
# Method in brief: as §1
# Man(a1-6)Man = target: Man(a1-6)Man
# Method in brief: as §1
# [30] = target: Neu5Ac(a2-3)Gal(b1-4)GlcNAc(b1-2)[Neu5Ac(a2-3)Gal(b1-4)GlcNAc(b1-6)]Man(a1-6)[Neu5Ac(a2-3)Gal(b1-4)GlcNAc(b1-2)Man(a1-3)][GlcNAc(b1-4)]Man(b1-4)GlcNAc(b1-4)GlcNAc
# Method in brief: as §1
# [31] = target: Neu5Ac(a2-6)Gal(b1-3)GlcNAc(b1-3)[Gal(b1-4)GlcNAc(b1-6)]Gal(b1-4)Glc
# Method in brief: as §1
# [32] = target: Neu5Ac(a2-6)Gal(b1-4)GlcNAc
# Method in brief: as §1
# [33] = target: Neu5Ac(a2-6)Gal(b1-4)GlcNAc(b1-2)Man(a1-6)[GlcNAc(b1-2)Man(a1-3)]Man(b1-4)GlcNAc(b1-4)GlcNAc
# Method in brief: as §1
# [34] = target: Neu5Ac(a2-6)Gal(b1-4)GlcNAc(b1-2)[Neu5Ac(a2-6)Gal(b1-4)GlcNAc(b1-4)]Man(a1-3)[GlcNAc(b1-4)][Neu5Ac(a2-6)Gal(b1-4)GlcNAc(b1-2)[Neu5Ac(a2-6)Gal(b1-4)GlcNAc(b1-6)]Man(a1-6)]Man(b1-4)GlcNAc(b1-4)GlcNAc
# Method in brief: as §1
# [35] = target: Neu5Ac(a2-6)Gal(b1-4)GlcNAc(b1-3)Gal(b1-4)GlcNAc(b1-3)GalNAc
# Method in brief: as §1
# [36] = target: Neu5Ac(a2-6)Gal(b1-4)GlcNAc(b1-3)GalNAc
# Method in brief: as §1
# Neu5Gc(a2-6)GalNAc = target: Neu5Gc(a2-6)GalNAc
# Method in brief: as §1
binder,measurement,setting,value
B1,glycan array binding signal (z-score),[1],2.69
same,glycan array binding signal (z-score),[2],0.015
same,glycan array binding signal (z-score),[3],-0.322
same,glycan array binding signal (z-score),Fuc(a1-2)Gal(b1-4)Glc,-0.701
same,glycan array binding signal (z-score),[4],0.145
same,glycan array binding signal (z-score),[5],0.904
same,glycan array binding signal (z-score),[6],0.106
same,glycan array binding signal (z-score),[7],1.12
same,glycan array binding signal (z-score),[8],-0.704
same,glycan array binding signal (z-score),[9],0.155
same,glycan array binding signal (z-score),[10],4.03
same,glycan array binding signal (z-score),[11],0.772
same,glycan array binding signal (z-score),[12],8.13
same,glycan array binding signal (z-score),[13],2.6
same,glycan array binding signal (z-score),Gal(a1-4)Gal(b1-4)Glc,0.623
same,glycan array binding signal (z-score),[14],3.77
same,glycan array binding signal (z-score),[15],12.8
same,glycan array binding signal (z-score),Gal(b1-3)GlcNAc6S,-0.822
same,glycan array binding signal (z-score),[16],-0.622
same,glycan array binding signal (z-score),[17],2.45
same,glycan array binding signal (z-score),[18],2.49
same,glycan array binding signal (z-score),[19],0.85
same,glycan array binding signal (z-score),[20],-0.284
same,glycan array binding signal (z-score),[21],0.056
same,glycan array binding signal (z-score),Gal3S(b1-3)GlcNAc,-0.053
same,glycan array binding signal (z-score),Gal6S(b1-4)Glc6S,-0.063
same,glycan array binding signal (z-score),Gal6S(b1-4)GlcNAc,-0.679
same,glycan array binding signal (z-score),GalNAc(b1-4)Gal(b1-4)Glc,0.821
same,glycan array binding signal (z-score),[22],-0.611
same,glycan array binding signal (z-score),Glc(b1-4)Glc,-0.009
same,glycan array binding signal (z-score),[23],-1.22
same,glycan array binding signal (z-score),[24],-0.27
same,glycan array binding signal (z-score),[25],2.65
same,glycan array binding signal (z-score),GlcNAc(b1-3)Man,0.083
same,glycan array binding signal (z-score),[26],-0.752
same,glycan array binding signal (z-score),[27],-0.594
same,glycan array binding signal (z-score),GlcNAc(b1-6)GalNAc,0.361
same,glycan array binding signal (z-score),[28],0.712
same,glycan array binding signal (z-score),[29],0.661
same,glycan array binding signal (z-score),Man(a1-6)Man,-0.352
same,glycan array binding signal (z-score),[30],0.676
same,glycan array binding signal (z-score),[31],6.14
same,glycan array binding signal (z-score),[32],-0.355
same,glycan array binding signal (z-score),[33],-0.638
same,glycan array binding signal (z-score),[34],2.53
same,glycan array binding signal (z-score),[35],-0.164
same,glycan array binding signal (z-score),[36],-0.107
same,glycan array binding signal (z-score),Neu5Gc(a2-6)GalNAc,0.187
